{
  "source": "PubChem BioAssay (NCATS)",
  "note": "Results filed as inconclusive are left out. Activity calls are given as the source filed them. Calls come from the whole dose curve; as a rule, active = well fitted cell-killing curve with a large enough effect; inconclusive = small, poorly fitted or top-dose-only effect; inactive = flat fitted curve, though single readings scatter.",
  "data": [
    {"assay": "Cell Viability - LYMP2-006 (AID 978); note: nearly all actives have a fitted effect of over 60% in size", "settings": "LYMP2-006 lymphoblastoid cell viability, qHTS; series mostly up to 92.2 µM", "source_text": "NIH Chemical Genomics Center [NCGC]\nNIH Molecular Libraries Screening Centers Network [MLSCN]\nNational Institutes of Environmental Health Sciences [NIEHS]\nNational Toxicology Program [NTP]\nWe have developed a 1536-well cell-based assay for quantitative high throughput screening (qHTS) against a number of cell lines to determine in vitro cytotoxicity of small molecules. This particular assay uses a human lymphoblastoid cell line (LYMP2-006) purchased from Coriell Institute for Medical Research.\nNCGC Assay Protocol Summary:\nThe CellTiter-Glo luminescent cell viability assay (Promega) is a homogeneous method to measure the number of viable cells in culture. The end point readout of this assay is based on quantitation of intracellular ATP, an indicator of metabolic activity, using the luciferase reaction. Luciferase catalyzes the oxidation of beetle Luciferin to oxyluciferin and light in the presence of ATP. The luminescent signal is proportional to amount of ATP present.\nUsing the CellTiter-Glo luminescent cell viability assay, the amount of cellular ATP was measured in the lymphoblastoid cell line with complete culture medium following compound treatment for 24 hours. The assay was performed in opaque white Kalypsys 1536-well plates. In the screen, tetraoctylammonium bromide was used as positive control. Library compounds were measured for their ability to cause acute toxicity in the cell line, as reflected by a decrease in intracellular ATP levels, in a concentration-dependent manner. […] AC50 values were determined from concentration-response data modeled with the standard Hill equation.\nqHTS protocol for CellTiter Glo lymphoblastoid cellular assay\n[Step] [Parameter] [Value] [Description]\n1. Reagent; 5 uL; 2500 lymphoblastoid cells/well\n2. Time; 5 hr; 37 C incubation\n4. Controls; 23 nL; Tetraoctylammonium bromide 6.4pM to 92 uM\n5. Time; 24 hr; 37 C incubation\n6. Reagent; 5 uL; CellTiter Glo reagent\n7. Time; 30 min; Room Temperature\n8. Detection; Luminescence; Viewlux plate reader\nKeywords: cell viability, cytotoxicity, lymphoblastoid cell line, luminescence, NTPHTS, NTPHTS_NCGC, NIEHS, DSSTox, MLSMR, MLSCN, NIH Roadmap, qHTS, NCGC", "values": [
      {"smiles": "CC(=O)Nc1ccc(C(=O)O)cc1", "outcome": "inactive"},
      {"smiles": "Cc1cc(C)nc(NS(=O)(=O)c2ccc(N)cc2)n1", "outcome": "inactive"},
      {"smiles": "C=CCNC(N)=S", "outcome": "inactive"},
      {"smiles": "CCCC(O)C(CC)CO", "note": "(configuration not stated)", "outcome": "inactive"},
      {"smiles": "FC(F)(F)C(Cl)Br", "note": "(configuration not stated)", "outcome": "inactive"},
      {"smiles": "CCCCOC(=O)c1ccc(N)cc1", "outcome": "inactive"},
      {"smiles": "CC(=O)NS(=O)(=O)c1ccc(N)cc1", "outcome": "inactive"},
      {"smiles": "O=C(O)CCCCC1CCSS1", "note": "(configuration not stated)", "outcome": "inactive"},
      {"smiles": "CCCCCC(N)=O", "outcome": "inactive"},
      {"smiles": "CC(=O)OCC(COC(C)=O)OC(C)=O", "outcome": "inactive"},
      {"smiles": "CC(=O)Nc1ccccc1", "outcome": "inactive"},
      {"smiles": "Nc1ccc(S(=O)(=O)c2ccc(N)cc2)cc1", "outcome": "inactive"},
      {"smiles": "O=C(c1ccccc1)C(O)c1ccccc1", "note": "(configuration not stated)", "outcome": "inactive"},
      {"smiles": "CC1CC(OC(=O)c2ccccc2O)CC(C)(C)C1", "note": "(configuration not stated)", "outcome": "inactive"},
      {"smiles": "O=C1c2cccc(O)c2C(=O)c2c(O)cccc21", "outcome": "inactive"},
      {"smiles": "O=C1C(c2[nH]c3ccccc3c2O)=Nc2ccccc21", "outcome": "inactive"},
      {"smiles": "Cc1cc(=O)[nH]c(=S)[nH]1", "outcome": "inactive"},
      {"smiles": "CC(=O)Nc1cccc(O)c1", "outcome": "inactive"},
      {"smiles": "COc1ccc(O)cc1", "outcome": "inactive"},
      {"smiles": "CCCCCCCC(=O)OCC(COC(=O)CCCCCCC)OC(=O)CCCCCCC", "outcome": "inactive"},
      {"smiles": "CCN(CC)C(=O)c1cccc(C)c1", "outcome": "inactive"},
      {"smiles": "Cc1c(N(C)C)c(=O)n(-c2ccccc2)n1C", "outcome": "inactive"}
    ]}
  ]
}
